The text below walks through data of PubChem BioAssay (EPA / NIEHS).

One test concerns TTR (gene 7276). Nature of the test: CCTE_GLTED_hTTR_0.125uM: CCTE's human Transthyretin (hTTR) Inhibition Assay, with 0.125uM TTR, Great Lakes Toxicology and Ecology Division (GLTED) Lab (AID 2284431).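 Further: hits lower the fluorescence signal relative to DMSO baseline.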 Put shortly:
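Probe-displacement format: chemicals competing for the T4 site release ANSA from 0.125uM TTR during a 2 h incubation, measured by fluorescence at 380 excitation and 475 emission.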

A short description of test [1]: Tanguay_ZF_120hpf_CRAN: Oregon State University Tanguay Lab 120 Hour Post-fertilization zebrafish Assay for Craniofacial Malformation (AID 2284397). In short, it runs like this:
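Dechorionated Tropical 5D wild-type zebrafish embryos, one per well, were statically exposed from 6 to 120 hpf at 28C in 0.64% DMSO, with 5uM trimethyltin chloride as positive control. Craniofacial malformation was scored present/absent by brightfield microscopy, relative to DMSO.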

The nature of test [2]: Tanguay_ZF_120hpf_AXIS: Oregon State University Tanguay Lab 120 Hour Post-fertilization zebrafish Assay for Axial Malformation (AID 2284398). Put shortly:
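Dechorionated 5D wild-type zebrafish embryos exposed statically, one per well, from 6 to 120 hpf at 28C, 0.64% DMSO. Axial malformation scored as present/absent by brightfield microscopy at 120 hpf; dead embryos not scored.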

A short description of test [3]: Tanguay_ZF_120hpf_MORT: Oregon State University Tanguay Lab 120 Hour Post-fertilization zebrafish Assay for Mortality (AID 2284399). Put shortly:
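Dechorionated wild-type Tropical 5D zebrafish embryos, one per well from 6 hpf, static exposure to 120 hpf at 28C in sealed dark plates, 0.64% DMSO final. Mortality scored as binary by brightfield at 24 and 120 hpf.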

The nature of test [4]: Tanguay_ZF_120hpf_EDEM: Oregon State University Tanguay Lab 120 Hour Post-fertilization zebrafish Assay for Edema Malformation (AID 2284400). In short, it runs like this:
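Dechorionated Tropical 5D wild-type embryos, one per well, statically exposed from 6 to 120 hpf at 28C in 0.64% DMSO. Edema scored present/absent by brightfield microscopy at 120 hpf; dead embryos not scored; fit versus DMSO.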

A short description of test [5]: Tanguay_ZF_120hpf_MUSC: Oregon State University Tanguay Lab 120 Hour Post-fertilization zebrafish Assay for Muscle Malformation (AID 2284401). Put shortly: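 Dechorionated Tropical 5D wild-type zebrafish embryos exposed statically from 6 to 120 hpf at 28C, one per well, in 0.64% DMSO. Muscle malformation scored present/absent by brightfield microscopy at 120 hpf, fitted against DMSO.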

Test [6] can be described thus: Tanguay_ZF_120hpf_BRN: Oregon State University Tanguay Lab 120 Hour Post-fertilization zebrafish Assay for Brain Region Malformation (AID 2284402). In short, it runs like this: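 Dechorionated wild-type Tropical 5D zebrafish embryos exposed statically from 6 to 120 hpf at 28C, one per well, 0.64% DMSO final. Brain malformation scored at 120 hpf by brightfield as present/absent; dead embryos not scored.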

Test [7] can be described thus: Tanguay_ZF_120hpf_TCHR: Oregon State University Tanguay Lab 120 Hour Post-fertilization zebrafish Assay for Touch Responsive (AID 2284403). In short, it runs like this:
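Dechorionated Tropical 5D wild-type zebrafish embryos, one per well from 6 hpf, were statically exposed to 120 hpf at 28 °C (0.64% DMSO). Touch response was scored present/absent at 120 hpf and not scored in dead larvae.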

A short description of test [8]: Tanguay_ZF_120hpf_ANY: Oregon State University Tanguay Lab 120 Hour Post-fertilization zebrafish Assay for Any Mortality and Malformation (AID 2284404). In short, it runs like this:
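Dechorionated Tropical 5D wild-type embryos, one per well from 6 hpf, static exposure in sealed, dark plates at 28C until 120 hpf, 0.64% DMSO final. Brightfield scoring of mortality and malformations as binary presence/absence, pooling 13 morphology endpoints.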

Test [9] is described as follows: CCTE_Padilla_ZF_Score.Craniofacial: CCTE's 144 Hour Post-fertilization zebrafish Assay Score for Craniofacial Malformation, Padilla Lab (AID 2284405). In short, it runs like this: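 Wild-type zebrafish embryos (with chorions), one per well in 10% Hanks', were dosed at 6–8 hpf in sealed plates and kept at 26C. They were rinsed at 5 dpf. At 6 dpf two blinded assessors scored craniofacial malformations by brightfield stereomicroscopy.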

A short description of test [10]: CCTE_Padilla_ZF_Score.Edema: CCTE's 144 Hour Post-fertilization zebrafish Assay Score for Edema Malformation, Padilla Lab (AID 2284406). Put shortly: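 Wild-type zebrafish embryos, one per well in Hanks' solution, dosed at 6-8 hpf, sealed and reared at 26C on a 14:10 h cycle; rinsed on 5 dpf. At 6 dpf, blinded assessors scored edema by stereomicroscopy.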
Test [11] is described as follows: CCTE_Padilla_ZF_Score.Spine: CCTE's 144 Hour Post-fertilization zebrafish Assay Score for Spine Malformation, Padilla Lab (AID 2284407). In short, it runs like this: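 Wild-type zebrafish embryos, one per well in Hanks' solution, dosed at 6–8 hpf in sealed plates at 26C, 14:10 h light:dark; rinsed at 5 dpf. Two blinded assessors scored spinal defects by stereomicroscopy at 6 dpf; fitted versus DMSO.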

The nature of test [12]: CCTE_Padilla_ZF_Score.Swim_bladder: CCTE's 144 Hour Post-fertilization zebrafish Assay Score for Swim Bladder Malformation, Padilla Lab (AID 2284408). Put shortly:
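Wild-type zebrafish embryos, one per well in 10% Hanks', dosed at 6–8 hpf, sealed, reared at 26C and rinsed at 5 dpf. Blinded assessors scored uninflated swim bladder by stereomicroscopy at 6 dpf, relative to DMSO.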

The nature of test [13]: CCTE_Padilla_ZF_Score.Position: CCTE's 144 Hour Post-fertilization zebrafish Assay Score for Position, Padilla Lab (AID 2284409). In short, it runs like this: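 Wild-type zebrafish embryos (with chorions) exposed singly from 6–8 hpf in sealed wells of Hanks' solution at 26C, rinsed at 5 dpf. At 6 dpf, blinded assessors scored abnormal water-column position by brightfield stereomicroscopy, relative to DMSO.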

A short description of test [14]: CCTE_Padilla_ZF_Score.Living: CCTE's 144 Hour Post-fertilization zebrafish Assay Score for Viability, Padilla Lab (AID 2284410).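 Further: larval death at 6 dpf judged by absent heartbeat or coagulation.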 In short, it runs like this: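 Wild-type zebrafish embryos were exposed singly from 6–8 hpf in sealed wells of Hanks' solution at 26C, then rinsed at 5 dpf. At 6 dpf, blinded assessors scored mortality (no heartbeat or coagulation) by stereomicroscopy, fitted against DMSO.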

A short description of test [15]: CCTE_Padilla_ZF_Score.Tail: CCTE's 144 Hour Post-fertilization zebrafish Assay Score for Tail Malformation, Padilla Lab (AID 2284414). Put shortly: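 Wild-type zebrafish embryos, one per well in 200 uL 10% Hanks', dosed at 6-8 hpf, sealed, and kept at 26 C on a 14:10 h light cycle. Chemical was rinsed out at 5 dpf. Blinded brightfield scoring of tail defects followed at 6 dpf.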

A short description of test [16]: CCTE_Padilla_ZF_Score.Blood_pooling: CCTE's 144 Hour Post-fertilization zebrafish Assay Score for Blood Pooling, Padilla Lab (AID 2284415). In short, it runs like this: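 Wild-type outbred zebrafish embryos, one per well in 10% Hanks', exposed from 6–8 hpf in sealed plates at 26C on 14:10 h light:dark, rinsed at 5 dpf. Blinded stereomicroscope scoring of blood pooling at 6 dpf; gain-of-signal versus DMSO.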

Test [17] is described as follows: CCTE_Padilla_ZF_Score.Any: CCTE's 144 Hour Post-fertilization zebrafish Assay Score for Any Mortality or Malformation, Padilla Lab (AID 2284416). Put shortly: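 Wild-type zebrafish embryos with chorions, one per well in 10% Hanks' from 6–8 hpf, dosed in sealed plates at 26 C, 14:10 h light:dark; rinsed at 5 dpf; blinded scoring at 6 dpf for death or malformation, versus DMSO.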

Several values for one entry are separate records, joined by “and”; a condition that tells them apart may be missing. Equal values may be shown once. Activity calls are given as the source filed them. How the source made its calls: active means hit-call score of the fitted dose curve at least 0.9, where 1 is the maximum; inactive means score below 0.9.

Regarding `O=[N+]([O-])c1ccc(O)c([N+](=O)[O-])c1`, the AC50 with TTR (gene 7276) is 0.155 µM (active).
Still for that read-out and setting: with `CCC(C)(C)c1ccc(O)c(C(C)(C)CC)c1` the figure was 3.18 µM (active); with `COc1cc(-c2ccc(N)c(OC)c2)ccc1N`, 104 nM (active) and 2.64 µM (active).
As for `O=C(O)C(F)(F)C(F)(F)C(F)(F)C(F)(F)C(F)(F)C(F)(F)F`, the result in test [1], in test [2], in [3], in [4], in [5] and in test [6] was inactive. Moreover, the result in test [7], in [8], in test [9], in [10], in test [11] and in test [12] was inactive. The molecule was classed as inactive in test [13], in test [14], in test [15] and in [16]. The concentration at half-maximal activity (AC50) in test [17] is 98.9 µM (active); with TTR (gene 7276) it was 0.236 µM (active).
On to `ClC(Cl)=C(Cl)C(Cl)=C(Cl)Cl`, for which the half-maximal activity concentration (AC50) with TTR (gene 7276) is 9.92 µM (active).
As for `O=C(O)CCC(F)(C(F)(F)F)C(F)(F)F`, the outcome in test [9], in [10], in test [11], in [12], in [13] and in test [14] was inactive. The molecule was classed as inactive in test [15], in test [16] and in test [17].
For the molecule `CCCCCCCCc1ccc(O)cc1`, in the test on TTR (gene 7276), the concentration at half-maximal activity (AC50) was 1.2 µM (active).
Turning to `O=C(O)C(F)(F)C(F)(F)C(F)(F)C(F)(F)C(F)(F)C(F)(F)C(F)(F)C(F)(F)C(F)(F)C(F)(F)F`, the result in [1], in test [2], in test [4], in [5], in test [6] and in test [7] was inactive. Moreover, the result in test [11], in [13], in test [15] and in test [16] was inactive. The AC50 is 66.5 µM (active) in [8]; 2.41 µM (active) in test [9]; 2.4 µM (active) in [10]; 2.41 µM (active) in test [12]; 50.7 µM (active) in test [14]; 3.35 µM (active) in test [17]. Moreover, the AC50 in the test on TTR (gene 7276) was 0.783 µM (active).
In the case of `COP(=S)(OC)Oc1ccc(Sc2ccc(OP(=S)(OC)OC)cc2)cc1`, in the test with TTR (gene 7276), the AC50 is 0.537 µM (active).
The same measure, in the same setting: as for `CC(C)(c1ccccc1)c1ccc(O)c(C(C)(C)c2ccccc2)c1`, the figure is 0.241 µM (active); as for `CC(C)(C)CC(C)(C)c1ccc(O)cc1`, 13.1 µM (active); as for `O=C1C(Cl)=C(Cl)C(=O)c2ccccc21`, 3.67 µM (active).
Still for that read-out and setting: as for `COP(=O)(OC)O/C(=C\Cl)c1cc(Cl)c(Cl)cc1Cl`, the figure is 1.18 µM (active); as for `Oc1ccc(-c2ccccc2)cc1`, 2.83 µM (active); as for `CCOP(=S)(OCC)Oc1nc(Cl)c(Cl)cc1Cl`, 0.376 µM (active).
On to `CCOP(=S)(OCC)SCSP(=S)(OCC)OCC`, for which the AC50 with TTR (gene 7276) was 1.57 µM (active).
